An excerpt weighted towards active compounds, which were near 2.1% of everything screened.
SIRT5 inh: inhibitors of human sirtuin-5 desuccinylase; Q9NXA8; Purified SirT5, succinyl-peptide AMC, trypsin-coupled fluorescence; inhibition, % at 15 µM; 1.1% of 330,000 active; AID 652115; in the data active = inhibition above about 15%
Target sequence (Q9NXA8 whole entry, looked up): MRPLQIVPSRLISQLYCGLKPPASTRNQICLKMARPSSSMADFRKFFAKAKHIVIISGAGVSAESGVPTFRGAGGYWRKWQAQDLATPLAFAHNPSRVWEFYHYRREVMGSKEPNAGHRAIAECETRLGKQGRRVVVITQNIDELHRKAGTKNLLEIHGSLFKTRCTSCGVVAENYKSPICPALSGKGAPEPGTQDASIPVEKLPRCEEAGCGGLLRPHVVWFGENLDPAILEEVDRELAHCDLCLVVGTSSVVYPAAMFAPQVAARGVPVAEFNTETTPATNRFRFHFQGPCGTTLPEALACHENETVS
NSD2 HMT inh: NSD2 (human) methyltransferase inhibition; NSD2 peptide methylation, AlphaScreen, 120 min; inhibition, % at 12.5 µM; 0.54% of 310,000 active; AID 743445; in the data active = inhibition above about 50%
ARNT-TACC3 inh: disruptors of human ARNT/TACC3 interaction; Q9Y6A5; AlphaScreen His-ARNT PAS-B/GST-TACC3 binding, luminescence; TACC3 fragment carries E629A point mutation; inhibition, % at 9.99 µM; 0.66% of 390,000 active; AID 623870;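 active = mean inhibition of replicates at least 50% and at least half of replicates each reaching 50%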;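 also: 0% = complete ARNT plus TACC3 wells and 100% = ARNT alone without TACC3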
PfHsp90 yeast 2: inhibits growth of yeast expressing Plasmodium falciparum Hsp90; S. cerevisiae expressing PfHsp90, BacTiter-Glo ATP, 48 h; yeast lacking PDR1 and PDR3 efflux regulators; inhibition, % at 9.4 µM; 0.32% of 310,000 active; AID 504621;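 active = every replicate shows inhibition above about 80%, whatever the replicate mean, limit read from the data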;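 also: 0% = DMSO neutral controls and 100% = 20 µM radicicol positive controls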
Casp6 inh: caspase-6 (human) enzyme inhibition | P55212 | purified caspase-6, Z-VEID-R110 cleavage fluorescence | inhibition, % at 12.5 µM | 0.53% of 350,000 active;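 active = mean inhibition across replicates at least about 35%, with every replicate also reaching that limit, limit read from the data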;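 also: 0% = median of neutral control wells and 100% = no fluorescence left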
Target sequence (P55212 24-179 limits assumed): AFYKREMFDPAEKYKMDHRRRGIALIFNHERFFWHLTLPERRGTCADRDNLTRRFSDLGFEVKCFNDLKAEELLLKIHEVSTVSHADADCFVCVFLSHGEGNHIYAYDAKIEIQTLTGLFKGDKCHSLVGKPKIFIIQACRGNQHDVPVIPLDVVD
Target sequence (P55212 194-293 limits assumed): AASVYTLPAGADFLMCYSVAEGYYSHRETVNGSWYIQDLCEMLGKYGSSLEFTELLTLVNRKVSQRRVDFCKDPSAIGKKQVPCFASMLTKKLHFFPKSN
Starred values were filed as active, the others as inactive; x = no result given; ! = not active in a repeat.

SMILES | SIRT5 inh | NSD2 HMT inh | ARNT-TACC3 inh | PfHsp90 yeast 2 | Casp6 inh
C[C@@H]1CN([C@H](C)CO)C(=O)c2cccc(NC(=O)Nc3ccccc3)c2O[C@@H]1CN(C)Cc1ccc2c(c1)OCO2 | 1.0 | x | 7.1 | x | 0.8
COc1ccc2ccccc2c1/C=N/N1C(=O)CSC1=S | -2.9 | -0.8 | -15.0 | -15.4 | -1.5
Cc1ccc(S(=O)(=O)N(C)C[C@@H]2Oc3ccc(NC(=O)C4CCCCC4)cc3CC(=O)N([C@@H](C)CO)C[C@@H]2C)cc1 | 3.2 | x | -4.6 | x | -0.3
C[C@H](CO)N1C[C@H](C)[C@@H](CN(C)C(=O)c2ccncc2)OCCCC[C@H](C)Oc2ccc(NS(=O)(=O)c3ccc(F)cc3)cc2C1=O | 4.1 | x | 21.0 | x | 0.4
C[C@@H]1CN([C@H](C)CO)S(=O)(=O)c2ccc(-c3cccc(F)c3)cc2O[C@H]1CN(C)S(=O)(=O)c1ccccc1 | 16.7* | x | 4.5 | x | -1.4
CC1CCCN(C(=O)COC(=O)C2CCN(S(=O)(=O)c3c(Cl)cccc3Cl)CC2)C1 (centres undefined) | 18.2* | 0.5 | 0.2 | 12.6 | -3.3
CC(=O)Nc1ncc2c(n1)CC(c1ccco1)CC2=O (centres undefined) | 16.4* | 1.0 | x | 12.5 | 2.8
O=C(Cc1ccccc1)N1CC2(C1)[C@@H](c1ccccc1)[C@H](CO)N2C(=O)Cc1ccccc1 | -1.2 | x | x | x | 2.9
COc1cc(Cl)c(C)cc1NC(=O)CSc1nnc(CCC(=O)O)c(=O)[nH]1 | 22.0* | -3.2 | -0.3 | 6.8 | 9.7
COC(=O)c1ccc(N2NC(=O)/C(=C/c3cc(OC)c(O)c(OC)c3)C2=O)cc1 | 2.3 | 13.1 | 2.0 | -18.8 | 10.0
C[C@H]1CCCCO[C@H](CN(C)S(C)(=O)=O)[C@@H](C)CN([C@@H](C)CO)C(=O)c2cc(NC(=O)c3ccccc3)ccc2O1 | -2.5 | x | -10.0 | x | 1.0
Cc1ccnc2c1ccc1cccnc12 | -2.1 | -5.7 | 63.2* | 19.6 | -9.0
Cc1ccc(S(=O)(=O)N(C)C[C@H]2OCCCC[C@@H](C)Oc3ccc(NS(=O)(=O)c4ccc(Cl)cc4)cc3C(=O)N([C@H](C)CO)C[C@H]2C)cc1 | 28.5* | x | 3.4 | x | 2.0
O=C(Nc1cccc2c(=O)[nH][nH]c(=O)c12)c1ccc([N+](=O)[O-])cc1 | x | 3.6 | x | x | 41.6*
CC(C)N1CCC2(CC1)N=C(c1ccc3c(c1)OCO3)CC(c1cc(Cl)ccc1O)N2 (centres undefined) | x | x | -0.3 | 120.5* | x
CN(C)C(=O)c1ccc(-c2ccc([C@H]3[C@@H](CO)N4CCCCN(CCC(F)(F)F)C[C@@H]34)cc2)cc1 | -12.0 | x | -3.0 | x | 4.3
COc1cccc(C#Cc2ccc([C@H]3[C@H](CO)N4C(=O)CN(C(C)=O)C[C@@H]34)cc2)c1 | -0.2 | x | x | x | 1.4
CC(C)(C)C1=Nn2c(nnc2-c2ccccn2)SC1 | x | -2.3 | 72.3* | 20.6 | x
O=C(C1CC1)N1CC(=O)N2[C@@H](CO)[C@@H](c3ccc(C#Cc4cccc(F)c4)cc3)[C@@H]2C1 | -4.3 | x | x | x | 2.2
O=C(Nc1ccc2c(c1)OCO2)N1C[C@@H]2N[C@H](C1)C2c1ccc(C=Cc2ccccc2)cc1 (some centres undefined) | 17.0*! | x | x | x | 2.2
COc1ccc2c(c1)CCC1=C2NC(=S)NC1c1ccc(N(C)C)cc1 (centres undefined) | 15.3* | 0.1 | 4.5 | -56.1 | -10.0
C[C@H](NC(=O)c1ccco1)C(=O)Nc1nc(-c2ccccn2)cs1 | 0.0 | -4.7 | 68.2* | 3.1 | 21.4
CC(=O)N/N=C/c1cc(C(C)(C)C)cc(/C=N/NC(C)=O)c1O | -1.2 | 0.7 | 62.5* | -31.5 | x
c1ccc(-n2c(Cc3cn4ccsc4n3)nnc2N2CCOCC2)cc1 | x | -1.5 | 45.3* | 8.9 | x
C[C@H](CO)N1C[C@H](C)[C@H](CN(C)Cc2ccccc2)Oc2cc(/C=C/c3ccccc3)ccc2S1(=O)=O | 21.3* | x | 1.5 | x | -1.9
SMILES | SIRT5 inh | NSD2 HMT inh | ARNT-TACC3 inh | PfHsp90 yeast 2 | Casp6 inh
COC(=O)c1ccc(OC(=O)c2ccco2)cc1 | x | -1.3 | -0.5 | 10.0 | x
COc1ccc(-n2c(O)c(/C=C3\C=Nc4ccccc43)c(=O)[nH]c2=O)cc1 | 38.7* | 45.6 | 4.8 | -37.3 | 0.6
C[C@@H]1CN([C@@H](C)CO)C(=O)c2cccc(NC(=O)c3nc4ccccc4s3)c2O[C@@H]1CN(C)Cc1ccncc1 | -3.5 | x | 1.7 | x | 6.2
COc1ccccc1N1CCN(C(=O)C2CCN(S(=O)(=O)c3ccc(F)cc3)CC2)CC1 | x | 0.6 | -0.2 | x | x
C[C@H]1CN([C@@H](C)CO)C(=O)c2cccc(NC(=O)Nc3ccc(C(F)(F)F)cc3)c2O[C@H]1CN(C)S(=O)(=O)c1ccc(F)cc1 | 15.6* | x | 3.3 | x | 0.7
O=C1/C(=C/c2ccco2)SC(=S)N1CC1CCCO1 (centres undefined) | 0.6 | 25.7 | 27.9 | 3.7 | 61.1*
O=C(O)CCN1C(=O)/C(=C\c2ccc(-c3nc4ccccc4s3)o2)SC1=S | x | x | 67.3* | -37.4 | x
C/C(=N\NC(=O)CCCNc1ccc(C)cc1)c1ccccn1 | -6.4 | -3.6 | 47.8* | 0.4 | 4.5
O=c1c(-c2c(O)cc(O)c3c(=O)cc(-c4ccc(O)cc4)oc23)c(-c2ccc(O)cc2)oc2cc(O)cc(O)c12 | 12.0 | x | 4.0 | -31.5 | 82.9*
COc1cc(NCCCC(C)N)c2ncccc2c1 (centres undefined) | x | 140.7* | 67.0* | 15.9 | x
CCC(=O)N1C[C@H](O)COC[C@H]2O[C@H](CC(=O)NCc3ccccc3Cl)CC[C@@H]21 | x | x | 7.5 | x | x
Nc1nc(SCC(=O)NC2CCCCC2)n[nH]1 | -1.1 | -2.3 | -1.0 | 7.2 | 95.4*
CO[C@H](CN(C)Cc1cc(F)ccc1F)[C@H](C)CN(C(=O)Nc1ccc(F)cc1)[C@@H](C)CO | -3.2 | x | 0.0 | x | -0.7
O=C(C[C@@H]1CC[C@@H]2[C@H](COC[C@H](O)CN2C(=O)c2ccncc2)O1)Nc1ccc(-c2ccccc2)cc1 | 1.0 | x | -3.4 | x | -1.4
CC(C)NC(=O)N(C)C[C@H]1Oc2ncc(C#Cc3ccncc3)cc2C(=O)N([C@@H](C)CO)C[C@@H]1C | 1.5 | x | -0.8 | x | 0.1
CC(=O)c1ccc(NC(=O)[C@@H]2CCCN2C(=O)OC(C)(C)C)cc1 | -2.7 | -5.3 | -2.7 | -47.0 | 56.2*
Cc1noc(C)c1NC(=O)Nc1ccc2c(c1)C(=O)N([C@H](C)CO)C[C@@H](C)[C@@H](CN(C)S(C)(=O)=O)O2 | 1.6 | x | 7.7 | x | 2.4
O=C(c1ccc(F)cc1)N1CC(=O)N2[C@H](C1)[C@H](c1ccc(C#CC3CCCC3)cc1)[C@@H]2CO | 1.2 | x | x | x | -0.9
COCC(=O)N1CCCCN2[C@H](CO)[C@H](c3ccc(C#Cc4cccnc4)cc3)[C@@H]2C1 | -0.6 | x | 4.7 | x | 2.1
Cc1ccc(-c2nnn(CC(=O)N(Cc3ccco3)C(C(=O)NC(C)(C)C)c3ccc(C)o3)n2)o1 (centres undefined) | 18.2* | 4.0 | 2.2 | -19.9 | 3.9
CCCN1C[C@H](C)[C@@H](OC)CN(C)C(=O)c2ccc(NC(=O)C3CCC3)cc2OC[C@@H]1C | -2.5 | x | -2.5 | x | -1.6
CCCNC(=O)N1CC2(C1)[C@@H](c1ccccc1)[C@H](CO)N2Cc1ccc(F)cc1 | 5.2 | x | x | x | 1.5
O=C(Cc1cccc(NC(=O)C2CCCN(C(=O)C3CCCC3)C2)c1)Nc1cccc(C(=O)N2CCOCC2)c1 (centres undefined) | 19.1* | x | -5.7 | -7.9 | 1.8
